For part of these data: Measured potencies and affinities stand elsewhere.
Experiments:
Set-up in all cases: scale not given: direction of the effect not stated beside the values
[1] = target: Protein translocase subunit SecA (Escherichia coli (strain K12)) (UniProt P10408); experiment: Assay to Identify E. coli SecA ATPase Inhibitors; format: functional; details: 30 µM
[2] = target: T1, Ubiquitin-activating enzyme e1, putative (Leishmania donovani (strain BPK282A1)) (UniProt E9BSI1); experiment: Leishmania donovani Ubiquitin Activating Enzyme (LdE1); format: functional; details: 30 µM
T1 sequence (whole entry): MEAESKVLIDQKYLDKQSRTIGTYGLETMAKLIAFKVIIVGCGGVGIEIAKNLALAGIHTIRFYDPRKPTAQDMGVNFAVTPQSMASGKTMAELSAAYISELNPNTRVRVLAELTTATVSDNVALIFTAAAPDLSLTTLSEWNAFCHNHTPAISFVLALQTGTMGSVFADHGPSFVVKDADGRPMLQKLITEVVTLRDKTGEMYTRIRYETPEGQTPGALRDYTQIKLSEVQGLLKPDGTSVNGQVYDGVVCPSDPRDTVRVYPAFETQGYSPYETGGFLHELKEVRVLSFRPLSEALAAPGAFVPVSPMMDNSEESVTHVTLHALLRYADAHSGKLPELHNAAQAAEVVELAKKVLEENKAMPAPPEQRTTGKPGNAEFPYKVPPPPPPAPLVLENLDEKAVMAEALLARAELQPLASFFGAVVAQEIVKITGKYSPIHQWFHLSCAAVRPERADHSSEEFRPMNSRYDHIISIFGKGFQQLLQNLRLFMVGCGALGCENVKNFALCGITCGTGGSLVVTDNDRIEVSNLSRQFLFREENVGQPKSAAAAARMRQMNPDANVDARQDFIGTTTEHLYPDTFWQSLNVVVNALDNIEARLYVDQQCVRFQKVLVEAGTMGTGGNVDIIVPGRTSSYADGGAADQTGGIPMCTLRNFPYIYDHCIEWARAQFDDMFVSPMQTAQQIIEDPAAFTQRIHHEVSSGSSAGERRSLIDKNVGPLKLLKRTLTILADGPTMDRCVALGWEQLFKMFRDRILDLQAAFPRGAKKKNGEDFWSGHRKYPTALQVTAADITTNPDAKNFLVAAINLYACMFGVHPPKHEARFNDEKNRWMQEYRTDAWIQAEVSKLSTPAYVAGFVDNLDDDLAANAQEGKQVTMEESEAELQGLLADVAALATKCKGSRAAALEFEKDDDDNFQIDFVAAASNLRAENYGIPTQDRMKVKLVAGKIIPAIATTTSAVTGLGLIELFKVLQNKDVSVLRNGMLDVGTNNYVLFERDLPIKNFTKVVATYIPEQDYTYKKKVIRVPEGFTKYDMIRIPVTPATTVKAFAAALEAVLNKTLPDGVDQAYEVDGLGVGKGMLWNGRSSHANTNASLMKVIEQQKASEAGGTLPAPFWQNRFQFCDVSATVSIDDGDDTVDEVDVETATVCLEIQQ

[3] = target: Sialic acid-binding Ig-like lectin 9 (Homo sapiens) (UniProt Q9Y336); experiment: Hs-Siglec9 ALPHAscreen SOP 20170721; details: 10 µM
[4] = test system: Trypanosoma cruzi; experiment: Trypanosoma cruzi phosphomannomutase and mannose-1-phosphate guanylyltransferase assay; format: functional; details: 10 µM
[5] = target: T2, Arginase-2, mitochondrial (Homo sapiens) (UniProt P78540); experiment: in vitro enzyme assay to detect the production of urea directly proportional to the activity of Arginase II; format: functional; details: 33.3 µM; further: in the data most compounds retested in dose-response had high values
T2 sequence (whole entry): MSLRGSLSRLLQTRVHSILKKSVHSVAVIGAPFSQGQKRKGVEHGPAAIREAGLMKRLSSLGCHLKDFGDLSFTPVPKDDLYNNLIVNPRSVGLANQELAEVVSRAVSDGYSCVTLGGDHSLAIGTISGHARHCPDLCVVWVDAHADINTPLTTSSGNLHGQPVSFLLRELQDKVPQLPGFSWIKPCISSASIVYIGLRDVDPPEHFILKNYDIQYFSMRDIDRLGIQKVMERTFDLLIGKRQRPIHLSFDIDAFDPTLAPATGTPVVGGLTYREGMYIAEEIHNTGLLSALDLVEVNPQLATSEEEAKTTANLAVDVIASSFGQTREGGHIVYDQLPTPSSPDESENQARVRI

[6] = target: T3, Proteasome subunit beta (Trypanosoma cruzi) (UniProt O96673); experiment: Trypanosoma cruzi proteasome chymotrypsin-like activity (TcProtChymo) assay.; further: in the data most compounds retested in dose-response had high values; format: functional; details: 9.37 µM
T3 sequence (whole entry): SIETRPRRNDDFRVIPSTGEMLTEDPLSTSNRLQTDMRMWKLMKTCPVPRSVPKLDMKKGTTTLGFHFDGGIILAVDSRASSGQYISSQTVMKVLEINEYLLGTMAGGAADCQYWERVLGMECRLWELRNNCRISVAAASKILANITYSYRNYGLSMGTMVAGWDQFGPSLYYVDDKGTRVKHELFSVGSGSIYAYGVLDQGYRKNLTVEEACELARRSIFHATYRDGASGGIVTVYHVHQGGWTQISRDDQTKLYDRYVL

[7] = species: Homo sapiens; experiment: To identify inhibition of the IFN signalling (Jak-Stat) pathway via expression of an eGFP reporter gene under the control of an IFN-stimulated response element (ISRE) containing MxA promoter.; format: functional; details: 30 µM
[8] = target: T4, Tyrosyl-tRNA synthetase, putative (Trypanosoma cruzi (strain CL Brener)) (UniProt Q4DSP6); experiment: Trypanosoma cruzi tyrosyl tRNA synthetase (TcYRS) _High Tyrosine SOP; format: functional; details: 30 µM; further: in the data most compounds retested in dose-response had high values
T4 sequence (whole entry): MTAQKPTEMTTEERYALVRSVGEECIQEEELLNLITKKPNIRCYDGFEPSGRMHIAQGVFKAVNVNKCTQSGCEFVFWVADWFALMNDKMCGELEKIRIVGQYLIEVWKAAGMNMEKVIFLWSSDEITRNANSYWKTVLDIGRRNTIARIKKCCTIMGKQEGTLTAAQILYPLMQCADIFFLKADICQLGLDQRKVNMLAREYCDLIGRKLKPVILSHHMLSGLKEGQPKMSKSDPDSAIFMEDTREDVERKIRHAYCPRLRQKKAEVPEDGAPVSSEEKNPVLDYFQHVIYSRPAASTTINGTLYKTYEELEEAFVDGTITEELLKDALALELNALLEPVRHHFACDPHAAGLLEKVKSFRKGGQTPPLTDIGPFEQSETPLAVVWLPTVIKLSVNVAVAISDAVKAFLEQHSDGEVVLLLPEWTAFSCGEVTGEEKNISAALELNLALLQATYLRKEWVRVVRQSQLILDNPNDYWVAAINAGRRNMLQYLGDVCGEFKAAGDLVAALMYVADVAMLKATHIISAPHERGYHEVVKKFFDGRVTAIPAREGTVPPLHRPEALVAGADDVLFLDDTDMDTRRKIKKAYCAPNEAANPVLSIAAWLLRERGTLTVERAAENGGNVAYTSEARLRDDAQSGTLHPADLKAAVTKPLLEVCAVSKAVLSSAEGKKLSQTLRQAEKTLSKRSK

[9] = target: T4, Tyrosyl-tRNA synthetase, putative (Trypanosoma cruzi (strain CL Brener)); experiment: Trypanosoma cruzi tyrosyl tRNA synthetase (TcYRS) SOP; format: functional; details: 30 µM
[10] = target: Chromo domain-containing protein 1 (Saccharomyces cerevisiae (strain ATCC 204508 / S288c) (Baker's yeast)) (UniProt P32657); experiment: ScCHD-1 Enzyme Inhibition Assay; format: functional; details: 30 µM; further: in the data most compounds retested in dose-response had high values
Chromo domain-containing protein 1 (Saccharomyces cerevisiae (strain ATCC 204508 / S288c) (Baker's yeast)), sequence (P32657 whole entry, the tested form may be a part): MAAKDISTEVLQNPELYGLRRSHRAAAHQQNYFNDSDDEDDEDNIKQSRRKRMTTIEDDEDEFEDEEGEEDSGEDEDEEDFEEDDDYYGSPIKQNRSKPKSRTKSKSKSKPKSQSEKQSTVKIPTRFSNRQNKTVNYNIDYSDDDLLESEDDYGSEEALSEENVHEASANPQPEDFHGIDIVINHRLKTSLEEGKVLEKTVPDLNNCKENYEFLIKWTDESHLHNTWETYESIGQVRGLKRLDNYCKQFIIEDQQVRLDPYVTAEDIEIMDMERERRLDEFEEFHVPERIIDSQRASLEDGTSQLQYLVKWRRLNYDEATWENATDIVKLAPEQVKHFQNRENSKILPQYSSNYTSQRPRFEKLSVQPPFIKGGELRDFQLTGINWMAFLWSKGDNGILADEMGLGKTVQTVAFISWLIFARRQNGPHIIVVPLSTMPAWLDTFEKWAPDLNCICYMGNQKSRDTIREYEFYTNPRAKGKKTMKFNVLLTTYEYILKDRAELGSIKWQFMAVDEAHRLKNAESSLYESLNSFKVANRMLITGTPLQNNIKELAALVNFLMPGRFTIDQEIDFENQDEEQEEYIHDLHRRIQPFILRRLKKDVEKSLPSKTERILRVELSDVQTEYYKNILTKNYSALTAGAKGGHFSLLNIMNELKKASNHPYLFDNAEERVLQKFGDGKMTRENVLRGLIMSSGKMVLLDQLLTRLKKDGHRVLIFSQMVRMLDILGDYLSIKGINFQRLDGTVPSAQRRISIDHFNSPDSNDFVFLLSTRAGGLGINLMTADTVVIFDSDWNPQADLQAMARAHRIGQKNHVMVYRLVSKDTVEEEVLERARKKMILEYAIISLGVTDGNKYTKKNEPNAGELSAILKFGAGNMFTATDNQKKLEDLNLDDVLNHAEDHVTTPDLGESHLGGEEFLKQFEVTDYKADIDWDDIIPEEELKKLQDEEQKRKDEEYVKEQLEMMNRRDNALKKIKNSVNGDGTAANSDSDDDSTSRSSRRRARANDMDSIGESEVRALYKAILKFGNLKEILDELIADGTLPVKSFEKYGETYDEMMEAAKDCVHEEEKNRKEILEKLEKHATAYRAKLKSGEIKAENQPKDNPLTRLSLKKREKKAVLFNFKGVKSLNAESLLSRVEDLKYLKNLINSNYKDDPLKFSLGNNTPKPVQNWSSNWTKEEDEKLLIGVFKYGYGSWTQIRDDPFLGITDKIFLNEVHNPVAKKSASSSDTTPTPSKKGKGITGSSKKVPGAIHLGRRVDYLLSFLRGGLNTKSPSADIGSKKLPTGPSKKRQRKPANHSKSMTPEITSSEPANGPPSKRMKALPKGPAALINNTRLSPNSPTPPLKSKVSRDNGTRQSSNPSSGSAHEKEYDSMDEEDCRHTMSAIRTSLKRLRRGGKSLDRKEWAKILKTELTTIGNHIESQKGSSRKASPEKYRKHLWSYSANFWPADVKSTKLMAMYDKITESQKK

Protein translocase subunit SecA (Escherichia coli (strain K12)), sequence (P10408 whole entry): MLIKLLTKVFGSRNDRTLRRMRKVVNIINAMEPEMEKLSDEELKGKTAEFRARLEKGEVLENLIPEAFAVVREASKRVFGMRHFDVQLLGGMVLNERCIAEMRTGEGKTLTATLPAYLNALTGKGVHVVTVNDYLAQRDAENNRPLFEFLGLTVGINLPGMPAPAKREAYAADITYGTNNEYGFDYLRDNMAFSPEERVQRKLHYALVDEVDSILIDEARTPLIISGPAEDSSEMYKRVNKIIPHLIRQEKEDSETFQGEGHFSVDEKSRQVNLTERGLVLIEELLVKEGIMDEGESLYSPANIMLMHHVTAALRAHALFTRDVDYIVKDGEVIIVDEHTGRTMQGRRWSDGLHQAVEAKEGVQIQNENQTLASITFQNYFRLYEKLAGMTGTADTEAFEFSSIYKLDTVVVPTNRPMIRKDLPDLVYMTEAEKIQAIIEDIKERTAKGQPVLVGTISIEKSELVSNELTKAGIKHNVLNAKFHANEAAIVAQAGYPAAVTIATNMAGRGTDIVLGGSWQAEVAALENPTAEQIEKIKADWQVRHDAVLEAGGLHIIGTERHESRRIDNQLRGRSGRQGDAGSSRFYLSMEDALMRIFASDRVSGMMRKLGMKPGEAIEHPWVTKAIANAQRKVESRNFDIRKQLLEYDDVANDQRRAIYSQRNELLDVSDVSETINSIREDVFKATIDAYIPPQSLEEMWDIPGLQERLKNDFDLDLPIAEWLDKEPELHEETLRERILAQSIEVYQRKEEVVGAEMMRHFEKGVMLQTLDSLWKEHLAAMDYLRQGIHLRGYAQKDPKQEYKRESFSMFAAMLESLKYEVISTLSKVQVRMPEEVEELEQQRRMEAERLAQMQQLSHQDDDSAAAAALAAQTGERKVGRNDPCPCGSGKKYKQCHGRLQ
Sialic acid-binding Ig-like lectin 9 (Homo sapiens), sequence (Q9Y336 whole entry): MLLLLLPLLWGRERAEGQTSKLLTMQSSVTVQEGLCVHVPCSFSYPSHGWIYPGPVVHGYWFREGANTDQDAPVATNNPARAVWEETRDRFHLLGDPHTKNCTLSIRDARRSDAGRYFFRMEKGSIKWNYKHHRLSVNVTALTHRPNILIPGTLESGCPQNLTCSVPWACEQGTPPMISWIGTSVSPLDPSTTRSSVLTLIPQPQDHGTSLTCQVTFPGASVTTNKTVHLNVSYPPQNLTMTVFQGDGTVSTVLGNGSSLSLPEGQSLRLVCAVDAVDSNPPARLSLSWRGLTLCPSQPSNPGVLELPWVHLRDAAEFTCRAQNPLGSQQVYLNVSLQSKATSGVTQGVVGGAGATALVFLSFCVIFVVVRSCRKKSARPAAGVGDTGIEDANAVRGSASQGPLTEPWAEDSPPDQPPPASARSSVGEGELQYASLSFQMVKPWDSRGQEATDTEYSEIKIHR

| SMILES | Percent Effect [1] [%] | Percent Effect [2] [%] | Percent Effect [3] [%] | Percent Effect [4] [%] | Percent Effect [5] [%] | Percent Effect [6] [%] | Percent Effect [7] [%] | Percent Effect [8] [%] | Percent Effect [9] [%] | Percent Effect [10] [%] |
| --- | --- | --- | --- | --- | --- | --- | --- | --- | --- | --- |
| CS(=O)(=O)c1cccc(C(N)c2ccc(F)c(F)c2)c1 (stereo not given) | -6.37 | 5.33 | 1.99 | -2.81 | -2.66 | 4.16 | 23.5 | 7.89 | 15.4 | -9.26 |
| COCCN1CC(C(=O)NCc2ccnc(-n3cccn3)c2)CC1=O (stereo not given) | -3.79 | -5.13 | -5.84 | -1.22 | 3.28 | -1.79 | 23.2 | -2.39 | -3.61 | 6.47 |
| COc1cc(C(=O)N2CCCS2(=O)=O)cc(Cl)c1OC | -4.13 | 24 | 3.41 | -0.602 | -4.88 | 9.07 | 7.8 | 4.74 | 15.4 | -12.8 |
| COc1ccc(CNCc2ccc(N3CCCCC3)nc2)cc1OC | 0.873 | 15.4 | -8.85 | 5.92 | 2.87 | 8.62 | 2.97 | 8.13 | 25.3 | -9.53 |
| COCc1ncc(CN2CCC(Oc3ccccc3OC)CC2)cn1 | -4.09 | 2.7 | 1.93 | -3.59 | 3.85 | 9.59 | 1.55 | 5.85 | 14.6 | -3.8 |
| CC(=O)N1CCCN(CC(C)(O)c2cccc(C(F)(F)F)c2)CC1 (stereo not given) | -3.98 | 10.4 | 8.53 | 2.42 | -7.99 | 3.51 | -6.46 | 6.86 | 16.5 | -9.58 |
| CCn1cc(C(=O)N2CCCC(c3[nH]ncc3S(C)(=O)=O)C2)cn1 (stereo not given) | -2.25 | 12 | -0.292 | 0.395 | -0.443 | 13.1 | -2.06 | 4.23 | 20 | -20.4 |
| COC[C@@H]1CC[C@H]2[C@H](CCN2S(=O)(=O)c2ccc(F)cc2)O1 | -2.35 | 6.49 | -4.91 | -3.02 | -0.405 | 12.1 | 11.2 | 4.74 | 7.69 | -2.82 |
| Cc1cc(CN2CCCC2Cn2cncn2)no1 (stereo not given) | -4.42 | 17.9 | -10.5 | 11.9 | -2.05 | 17 | 0.869 | 3.35 | 20.5 | -10.5 |

— ChEMBL document CHEMBL3988442, “University of Dundee, Small-Polar-MMV Screening Library” (2021)
